Source: PubChem
Most compounds without a hit are left out; they make up all but 3.1% or so of the library.
TROY NFkB inh – TROY signaling inhibition. Q293 LMP1-TROYcd NF-kB luciferase reporter, 4 h. inhibition, % at 10 µM. actives 0.98% (n = 360,000). AID 1347056;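 active = compounds whose plate-normalised and pattern-corrected inhibition of the luciferase reporter signal at the single screening dose is 50% or more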
PAX8 reporter – inhibitors of PAX8 transcriptional activity in RMG-I cells; RMG-I TPO-luciferase reporter, SteadyGlo, 24 h; inhibition, % at 12.6 µM; actives 1.2% (n = 360,000); AID 652154;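 active = mean replicate inhibition at least 60% with every replicate also reaching 60%; inconclusive = only one of the two criteria is met; inactive = mean below 60% and not all replicates reaching 60%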;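 also: luciferase light reporting Pax8 driven TPO promoter activity; plate controls were median of neutral control wells for no effect and mitoxantrone controls for full effect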
EWS-Fli inh – inhibitors of EWS/Fli oncoprotein transcriptional activity; A673 NR0B1-luciferase reporter, viability-normalised; actives 0.67% (n = 350,000); inhibition, % at 12.6 µM;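 active = mean inhibition of at least 50% after viability correction, with every replicate also passing that limit; inconclusive = mean reaches 50% but only one of two replicates passes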;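 also: firefly luciferase signal divided by Alamar Blue viability fluorescence both relative to DMSO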
TWEAK Fn14 block – TWEAK-Fn14 signaling inhibition | TWEAK-stimulated Fn14 reporter cells, luciferase luminescence, 8 h | inhibition, % at 10 µM | actives 2% (n = 360,000) | AID 1159606; in the data active = inhibition above about 50%
LGR2 inh – blocks bursicon-induced cAMP signaling via Drosophila LGR2 | actives 0.35% (n = 380,000) | HEK293 LGR2, CRE-luciferase, bursicon-stimulated, 4 h | inhibition, % at 9.99 µM | AID 720647;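 active = drop in luminescence signal, shown as inhibition above about 50% in the replicate tests, limit read from the data, passing the limit was not always enough; inconclusive = probably only some replicates passing the limit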;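 also: agonist challenge used bursicon conditioned medium at about half maximal strength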
LMP1 NFkB inh – inhibitors of Epstein-Barr LMP1-induced NF-kappaB reporter; LMP1-induced NF-kappaB luciferase reporter cells, luminescence; inhibition, % at 12.5 µM; actives 0.69% (n = 350,000); AID 504558; in the data active = inhibition above about 41%; inconclusive = no clear call, values can overlap the other calls;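 also: 0% = neutral control wells and 100% = reference inhibitor control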
Starred values were filed as active, the others as inactive; u = inconclusive; x = not tested or not shown.

SMILES	TROY NFkB inh	PAX8 reporter	EWS-Fli inh	TWEAK Fn14 block	LGR2 inh	LMP1 NFkB inh
O=C(Nc1ccc(N2CCN(C(=O)c3ccco3)CC2)c(Cl)c1)c1cc2ccccc2o1	72*	x	x	97*	x	27
c1ccc(CNc2nc(-c3ccccc3)nc3ccccc23)cc1	12	-28	14	-51	-2	0
CCc1ccc(-c2cc(C)no2)cc1S(=O)(=O)NCCCN1CCN(c2ccccc2)CC1	35	61*	9	29	8	3
Cc1ccc(NC(=O)CCNS(=O)(=O)c2ccc3c(c2)CCC(=O)N3)cc1F	0	-3	4	3	-15	5
CC(C)(C)c1cc(N2CCOCC2)n2ncc(-c3ccc(Cl)cc3)c2n1	-21	-59	-28	-18	1	-12
O=C(Nc1ccc(-c2nc3ccccc3o2)cc1)c1cccnc1	4	-182	x	39	x	-33
Cc1ccc(-c2ccc([C@H]3[C@H](CO)N4CCCCN(S(=O)(=O)c5cccc(C)c5)C[C@@H]34)cc2)cc1	x	87*	-8	x	x	x
CNC[C@@H]1Oc2ccc(NC(=O)Nc3ccc(OC)cc3)cc2CC(=O)N([C@@H](C)CO)C[C@@H]1C	x	-9	-9	x	-11	x
CC(C)NC(=O)Nc1ccc2c(c1)C(=O)N([C@@H](C)CO)C[C@H](C)[C@@H](CN(C)C(=O)Nc1ccc3c(c1)OCO3)OCCCC[C@@H](C)O2	x	-12	-3	x	13	x
C[C@@H]1CN([C@@H](C)CO)C(=O)c2cc(NC(=O)Nc3ccc(C(F)(F)F)cc3)ccc2O[C@@H](C)CCCCO[C@H]1CN(C)Cc1ccc2c(c1)OCO2	x	83*	-2	x	7	x
C[C@@H]1CN([C@@H](C)CO)C(=O)Cc2cc(NS(=O)(=O)c3ccc(Cl)cc3)ccc2O[C@@H]1CN(C)CC1CCCCC1	x	106*	-9	x	8	x
O=C(Nc1ccc(-c2csc(Nc3cccc(C(F)(F)F)c3)n2)cc1)c1ccccc1	-2	34	-40	65*	-13	-11
C#CCOCCOCCOCCNc1nc(N2CCN(C(=O)CCCCCCCCCCNC(=O)Cn3cc(C[C@@H](C)O)nn3)CC2)nc(N2CCN(C(=O)CCCCCCCCCCNC(=O)[C@@H](CCC(=O)O)n3cc(CCCCCN)nn3)CC2)n1	5	-4	6	-12	x	-28
Cc1nc([N+](=O)[O-])c(Sc2nc3ccc([N+](=O)[O-])cc3[nH]2)n1Cc1ccccc1	34	4	x	80*	25	2
CN(C)C(=O)c1cccc(-c2ccc3c(c2)[C@@H]2[C@@H](CCN2C(=O)C2CC2)[C@@H](CO)N3)c1	x	21	2	x	-12	x
CCCN(C)C[C@H]1OCCCC[C@@H](C)Oc2ccc(NC(=O)c3ccccc3)cc2C(=O)N([C@H](C)CO)C[C@@H]1C	x	-13	5	x	-6	x
CCOc1ccc(N(C)S(=O)(=O)c2cc(-c3cc(C)no3)ccc2CC)cc1	47	57	-1	72*	22	14
Cc1ccc2[nH]c(CNC(=O)C3CCCCC3)cc2c1	53*	23	9	72*	-16	-8
COc1ccc(Cn2c(C3CC3)nc3ccc(NC(C)=O)cc3c2=O)cc1	-30	x	x	-34	x	-39
COC(=O)C[C@H]1CC[C@@H]2[C@H](COc3ccc(NC(=O)c4cc(C)on4)cc3C(=O)N2C)O1	x	-7	1	x	-11	x
COc1ccc2c3c(n(C)c2c1)[C@@H](CO)N(C(=O)C1CCOCC1)CC31CCN(C(=O)Nc2cccc(F)c2)CC1	x	x	20	x	1	x
COC(=O)CNC(=O)CN1C(=O)N(c2ccccc2)C(N(O)C(=O)Nc2ccccc2)C1(C)C (stereo not drawn)	-9	x	x	81*	x	-4
COc1ccc(-c2cc(C(F)(F)F)nc(S(=O)(=O)CCCC(=O)Nc3cccc(O)c3)n2)cc1OC	53*	63*	-7	96*	u	x
C[C@H]1C=C(C(=O)NCc2nc3ccccc3[nH]2)O[C@@H](OCc2ccc(CO)cc2)C1	4	-5	-6	3	-3	5
CC(C)NC(=O)N(C)C[C@@H]1OCCCC[C@H](C)Oc2ccc(NC(=O)c3ccncc3)cc2C(=O)N([C@H](C)CO)C[C@@H]1C	x	3	-41	x	5	x
SMILES	TROY NFkB inh	PAX8 reporter	EWS-Fli inh	TWEAK Fn14 block	LGR2 inh	LMP1 NFkB inh
CCCNC(=O)N1[C@@H]2c3ccc(-c4cccc(F)c4)c(=O)n3C[C@H]1[C@H](CO)[C@H]2C(=O)NC1CCC1	x	-21	-7	x	1	x
Cc1cc(C(=O)CSc2nnc(N)s2)c(C)n1Cc1cccs1	-49	7	x	29	75*	30
CC1C/C(=N\NC(=O)c2ccc(NS(=O)(=O)c3ccc(Br)cc3)cc2)CC(C)(C)C1 (stereo not drawn)	-19	86*	9	-4	x	-4
Cc1ccc(C(=O)/C=C/c2ccc3c(c2)OCCO3)c(O)c1	27	-189	-100	13	-36	-7
CCO[C@H]1OC(C(N)=O)=C[C@@H](C(C)(C)C)[C@@H]1CCCO	-19	11	-4	54*	2	1
O=C(NCc1nc2ccccc2[nH]1)C1=C[C@@H](c2ccc(Br)cc2)C[C@@H](OCCCCO)O1	11	9	15	26	-5	5
O=c1oc2ccccc2cc1-c1nc2c(s1)CCCC2	66*	x	60*	84*	43	32
COc1ccc(CN(C)C[C@H]2OCCCC[C@@H](C)Oc3ccc(NC(=O)c4ccncc4)cc3C(=O)N([C@@H](C)CO)C[C@H]2C)cc1	x	x	-2	x	-14	x
O=C(C[C@H]1C[C@H]2c3cc(NS(=O)(=O)c4ccc(F)cc4)ccc3O[C@H]2[C@@H](CO)O1)NCc1ccc(-c2ccccc2)cc1	x	53	46	x	27	x
CCOc1ccc(C(=O)Nc2cccc(C(=O)O)c2C)cc1Cl	-15	36	23	68*	70*	15
O=C(Nc1ccc(F)cc1)N1CC(=O)N2[C@H](CO)[C@@H](c3ccc(C#Cc4ccc(F)cc4)cc3)[C@@H]2C1	x	-12	2	x	1	x
Cc1noc(C)c1NC(=O)Nc1ccc2c(c1)C(=O)N([C@@H](C)CO)C[C@@H](C)[C@H](CN(C)Cc1ccc(C(=O)O)cc1)O2	x	x	-2	x	-10	x
C[C@H](NC(=O)C[C@@H]1C[C@H]2c3cc(NC(=O)NC4CCCCC4)ccc3O[C@H]2[C@@H](CO)O1)c1ccccc1	x	0	-3	x	4	x
CCCc1nc2ccc(NC(C)=O)cc2c(=O)n1Cc1ccc(Cl)cc1	-54	67*	-141	-36	-105	-40
CN(C)c1ccc(/C=C2\SC(=O)N(CC(O)Cn3c4ccccc4c4ccccc43)C2=O)cc1 (stereo not drawn)	-6	-1	x	-21	-1	-9
C[C@H]1CN([C@@H](C)CO)C(=O)c2cc(NC(=O)Nc3ccc(C(F)(F)F)cc3)ccc2O[C@@H]1CN(C)Cc1ccc(Cl)c(Cl)c1	x	x	58*	x	-9	x
N#C[C@H]1[C@@H](c2ccc(C#CC3CC3)cc2)[C@@H](CO)N1C(=O)Cc1ccccn1	x	2	-4	x	12	x
CO[C@H]1CN(C)C(=O)c2ccc(NC(=O)C3CC3)cc2OC[C@@H](C)N(CC2CCOCC2)C[C@@H]1C	x	x	-8	x	12	x
CCOc1ccc2c(C)c(Cl)c(=O)oc2c1	-18	x	x	-12	x	64*
CC1=NN(c2nc(-c3ccccc3)cs2)C(=O)C1	55*	12	x	66*	x	1
CC(C)Cc1nc2oc3c(NCC4CCCO4)ncnc3c2c2c1CCC2 (stereo not drawn)	-2	82*	x	54*	x	12
Cc1ccc(OCCCNCCO)c(Br)c1	20	-26	x	53*	x	-7
COc1cc([N+](=O)[O-])ccc1NC(=O)CC1SC(=Nc2ccc(F)cc2)N(CCC2=CCCCC2)C1=O (stereo not drawn)	-1	12	8	60*	11	28
